Bioassay records: PubChem BioAssay, Sanford-Burnham Center for Chemical Genomics
TWEAK Fn14 block: TWEAK-Fn14 signaling inhibition. TWEAK-stimulated Fn14 reporter cells, luciferase luminescence, 8 h. inhibition, % at 10 µM. hit rate 2% among 360,000; in the data active = inhibition above about 50%
TROY NFkB inh: TROY signaling inhibition | AID 1347056 | hit rate 0.98% among 360,000 | Q293 LMP1-TROYcd NF-kB luciferase reporter, 4 h | inhibition, % at 10 µM;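 active = compounds whose plate-normalised and pattern-corrected inhibition of the luciferase reporter signal at the single screening dose is 50% or more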
HIF-2a block: inhibitors of HIF-2a; inhibition, % at 18.8 µM; hit rate 0.72% among 360,000; 786-0 RCC cells HIF-2a reporter, luciferase luminescence, overnight; AID 624352;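 active = inhibition of the luminescence signal of 40% or more relative to plate controls, in a single-dose primary screen at 18.75 µM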
CF NFkB inh: inhibitors of cystic fibrosis induced NF-kB. KKLEB NF-kB-GFP reporter, PAF-induced, GFP fluorescence overnight. inhibition, % at 5 µM. hit rate 0.86% among 360,000;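 active = at least 50% inhibition at 5 µM, scaled per plate between neutral and stimulator controls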;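 also: PAF is a Pseudomonas aeruginosa culture filtrate used as stimulus; plate controls were PAF-stimulated DMSO wells for no effect and unstimulated DMSO wells for full effect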
KKLEB cytotox: counter-screen for CF NF-kB inhibitors: cytotoxicity; AID 602141; KKLEB CF airway cells viability, ATPlite luminescence, overnight; stronger effect = lower value; cells stimulated with P. aeruginosa culture filtrate; activity change (cytotoxicity), % at 5 µM; hit rate 0.36% among 360,000;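 active = corrected activity change at or below -50% at 5 µM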
Peg3 promoter: inhibitors of Peg3 promoter | HeLa PEG-Prom luciferase reporter, luminescence, overnight | AID 588405 | inhibition, % at 20 µM | hit rate 1.7% among 360,000;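 active = inhibition of at least 50% at 20 µM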
Starred values were filed as active, the others as inactive; · = no result given. Rows were chosen to be rich in hits. Some 4% of all compounds tested hit in one or more screens of this group.

SMILES | TWEAK Fn14 block | TROY NFkB inh | HIF-2a block | CF NFkB inh | KKLEB cytotox | Peg3 promoter
CC(C)c1ccc(C(c2c(O)c3ccccc3oc2=O)c2c(O)c3ccccc3oc2=O)cc1 | 27.9 | 68.5* | 6.4 | 23.9 | 2.6 | 19.0
O=C1NC(=O)N(c2ccccc2)C(=O)/C1=C/c1ccc(Sc2ccccc2)o1 | 0.8 | 15.5 | 27.9 | 11.1 | -5.5 | 50.3*
CCc1ccc(CNCCc2ccc(F)cc2)cc1 | -3.8 | 4.7 | 13.2 | -12.4 | -3.1 | -1.9
Cc1c(NS(=O)(=O)c2ccccc2)ccc([N+](=O)[O-])c1Cl | 46.0 | 59.5* | -19.6 | 44.8 | -29.4 | 42.5
O=C1NC(=O)N(Cc2ccccc2)C(=O)/C1=C/C=C/c1ccco1 | 15.4 | -3.2 | 38.5 | 86.8* | 1.7 | 13.3
CN1CCN(CCOC2c3ccccc3CSc3ccc(Cl)cc32)CC1 (stereo not given) | -12.3 | 13.0 | -4.0 | 27.8 | -14.4 | 24.6
COC(=O)C(C)NC(=S)N1CC2C[C@@H](C1)Cn1c2cccc1=O (stereo not given in full) | 23.0 | -26.8 | -0.8 | -22.3 | -1.4 | 16.7
CC(Cc1ccccc1Sc1ccc(O)cc1)N(C)C (stereo not given) | -8.5 | -12.5 | 7.5 | -8.7 | -6.2 | -4.1
CN(Cc1cccc(-c2ccncc2)c1)C(=O)Oc1ccccc1Cc1ccccc1 | 93.3* | 66.0* | 2.1 | · | · | ·
CCN1CCN(CC(c2ccccc2)c2ccccc2)CC1 | 7.2 | 15.2 | 10.5 | -16.9 | 18.8 | 16.0
CCCCn1c(NS(=O)(=O)c2ccccc2)c(C(=O)OCC)c2nc3ccccc3nc21 | 79.8* | 69.3* | -0.4 | 0.4 | 7.8 | 17.7
CC(C)N1C(=O)/C(=C/C=C/c2ccco2)C(=O)N(Cc2ccco2)C1=O | 5.1 | -2.8 | 52.7* | -25.4 | 9.9 | 31.8
Cc1nc2ncnn2c(C)c1CCC(=O)N1CCC2(CC1)OCCO2 | -7.9 | -3.6 | 7.5 | 5.0 | 8.1 | 4.6
CO[C@H]1C=CCCC=CC(=O)O[C@H]([C@H](C)C(=O)CCCC2CC(=O)NC(=O)C2)C(C)=C[C@@H](C)[C@@H]1O | -8.0 | -4.6 | 37.1 | · | · | ·
C[C@]12CC[C@H](O)CC1=CC(=O)C1C2CC[C@]2(C)C(=O)[C@H](O)CC12 (stereo not given in full) | 4.9 | 2.6 | 2.8 | -16.1 | 3.9 | 0.8
CC12CC[C@H]3[C@@H](CCC4(O)C[C@H](O)CCC34/C=N/NC(=O)c3ccccc3Cl)C1(O)CCC2C1=CC(=O)OC1 (stereo not given in full) | -29.3 | 0.7 | 9.0 | -2.8 | -1.5 | 7.0
CC(C)CC(N(C)C)C1(c2ccc(Cl)cc2)CCC1 (stereo not given) | 10.3 | -2.4 | -1.6 | -17.3 | 16.2 | -1.5
CCCCn1c(N)c(C(=O)NCc2cccs2)c2nc3ccccc3nc21 | 34.8 | 67.5* | 12.9 | -8.2 | -14.1 | 24.6
COc1ccc(Br)cc1CN1CCN(C(=O)Cc2ccccc2)CC1 | 82.0* | · | 20.5 | -5.7 | 3.3 | 10.5
COc1ccc(-n2nnnc2C(c2cc3ccccc3o2)N2CCC(n3c(=O)[nH]c4ccccc43)CC2)cc1 (stereo not given) | 103.1* | 68.4* | -5.3 | 11.2 | -14.8 | 91.6*
COCCCNC(=O)c1c(N)n(Cc2ccco2)c2nc3ccccc3nc12 | 18.9 | 6.2 | 8.7 | -20.2 | -6.2 | 11.6
Cc1cccc(C)c1-n1nnnc1C(c1cccc2ccccc12)N1CCC(n2c(=O)[nH]c3ccccc32)CC1 (stereo not given) | 14.3 | 17.6 | -10.4 | 26.0 | -7.5 | 43.4
O=c1[nH]c(=S)[nH]c(O)c1N=Nc1ccc(SC(F)F)cc1 | 58.2* | 17.7 | -370.2 | 2.4 | -4.9 | -211.2
c1ccc(Nc2ccc(Nc3ccccc3)cc2)cc1 | -9.9 | -35.0 | -227.7 | 1.7 | 1.9 | -156.0
C=CCn1c(O)c(C(CC)=NCCC2=CCCCC2)c(=O)[nH]c1=O | 10.4 | -14.8 | -9.2 | -21.7 | -8.8 | -4.1
SMILES | TWEAK Fn14 block | TROY NFkB inh | HIF-2a block | CF NFkB inh | KKLEB cytotox | Peg3 promoter
C[N+](C)(C)CC1CCCC(C[N+](C)(C)C)C1=O (stereo not given) | -1.9 | -5.9 | 16.5 | 6.1 | -4.9 | 83.3*
CC1CC2(C)C(CCC3C2CCC2(C)C(OP(=O)(N4CC4)N4CC4)CCC32)CC1=O (stereo not given) | 21.6 | -17.4 | 2.8 | -9.8 | -0.3 | -14.8
O=c1[nH]c2ccccc2n1C1CCN(C(c2nnnn2-c2ccc3c(c2)OCCO3)C2CC2)CC1 (stereo not given) | 43.5 | 8.1 | 7.4 | 84.1* | -86.6* | 77.9*
Oc1c(Br)c(Br)c(Br)c(Br)c1Br | 1.6 | 71.2* | -38.2 | 48.1 | -7.4 | 48.2
CC12CCC(O)CC1CCC1C2CCC2(C)C(C3=CC(=O)OC3)C(O)CC12O (stereo not given) | 53.4* | 37.2 | 15.6 | 71.4* | -48.8 | 94.1*
CC1(C)C(C(=O)N2CCN(c3ccc(Cl)cc3)CC2)C1(C)C | -0.3 | 21.1 | -22.3 | 11.0 | -1.3 | -3.0
COC(=O)C1=C(c2ccc(OCc3ccccc3)c(F)c2)C[C@@H]2CC[C@H]1N2C | 20.8 | 52.3* | -18.9 | -2.3 | -1.0 | -18.7
CCOC(=O)[C@]12Cc3cc(C)ccc3[C@H]1N(CCC(=O)OC)C(=O)c1ccccc12 | 17.7 | 20.8 | 25.3 | · | · | ·
COC1/C=C/C=C(\C)Cc2cc(O)c(Cl)c(c2)N(C)C(=O)CC(OC(=O)C(C)C)C2(C)OC2C(C)C2CC1(O)NC(=O)O2 (stereo not given) | 19.6 | 4.9 | 34.6 | 58.3* | -22.7 | -22.5
CCC(=O)O[C@H]1CC[C@H]2[C@@H]3CCC4=CC(=O)CC[C@]4(C)[C@H]3CC[C@]12C | -22.2 | 20.2 | 10.9 | 1.5 | 8.4 | 53.2*
COc1cc2c3c(c1OC)Oc1ccc(cc1)C[C@H]1c4c(cc(OC)c(OC)c4Oc4ccc(cc4)C[C@@H]3N(C)CC2)CCN1C | -35.4 | 18.1 | 11.0 | 9.8 | -31.5 | 87.4*
CC1Oc2cc3c(-c4c(O)cc(O)c5c(O)c6c(cc45)OC(C)C(C)C6=O)c(O)cc(O)c3c(O)c2C(=O)C1C (stereo not given) | 68.3* | 12.5 | -7.8 | 67.3* | -55.9* | 70.1*
CCCCCCn1c(N)c(C(=O)NCCN2CCOCC2)c2nc3ccccc3nc21 | 55.8* | · | 22.3 | -6.5 | -0.8 | 31.3
Clc1ccc2c(c1)C(OC1CN3CCC1CC3)c1ccccc1CS2 (stereo not given) | 9.0 | -23.0 | 24.6 | 1.0 | -10.0 | 96.6*
COC(=O)C1=C(c2ccc3ccccc3c2)C[C@@H]2CC[C@H]1N2C | -3.5 | -18.4 | -6.0 | 7.3 | 8.3 | -13.8
O=c1c2ccccc2nc(/C=C/c2ccccc2)n1-c1ccc(O)cc1 | 33.4 | 3.4 | -1.5 | -11.3 | 11.5 | 39.4
CN1C(=O)C(C2c3ccccc3C(=O)N2Cc2ccccc2)C(=O)N(C)C1=O (stereo not given) | 11.2 | 51.1* | 2.9 | -4.2 | -5.1 | 1.9
COCCOC(=O)c1c(N)n(Cc2ccc(OC)cc2)c2nc3ccccc3nc12 | 38.5 | 60.6* | 6.5 | 5.0 | -13.9 | 4.4
CCN1CCN(c2ccc(N)c(C)c2)CC1 | -13.6 | -8.3 | 7.0 | -22.6 | 5.7 | -4.2
Cc1cccc(CN2CCN(C(=O)Cc3ccccc3)CC2)c1 | -10.0 | -5.9 | 17.5 | 0.7 | 1.0 | 18.3
